The results in this text go back to PubChem BioAssay (Tox21).

Values joined by “and” are separate entries in the source; they are usually repeats but may differ in a detail not shown here. Equal values may be shown once. Records with an inconclusive call do not appear. A structure can be active in one record and inactive in another. Active and inactive are the calls of the source. Unless noted, the call rests on the fitted dose curve; in most records, active means well fitted curve in the direction sought with a large enough effect in the repeat runs; inconclusive means weak or mixed curves; inactive means no such curve, though single readings can be large; an effect the other way counts as inactive or inconclusive.

The nature of assay [1]: qHTS assay to identify small molecule antagonists of the estrogen receptor alpha (ER-alpha) signaling pathway using the BG1 cell line in the presence of 0.1 nM 17-beta-estradiol - cell viability counter screen (AID 1259241). Further: nearly all actives have a fitted effect of over 40% in size. Summed up: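 In this screen, hormone-deprived VM7Luc4E2 cells were seeded at 4,000 per well, dosed with compound and 0.1 nM estradiol final, and incubated 22 hr at 37C and 5% CO2; fluorogenic live-cell protease signal reported viability.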
Background: qHTS replaces the single test concentration by a dilution series.

Assay [2] is described as follows: qHTS assay to identify small molecule antagonists of the androgen receptor (AR) signaling pathway using the MDA cell line in the presence of 0.5 nM R1881 - cell viability counter screen (AID 1259242). Further: nearly all actives have a fitted effect of over 45% in size. Summed up: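 R1881 at 0.5 nM final stimulated MDA-kb2 cells during 16 hr compound treatment at 37C. Cytotoxicity read: CellTiter-Fluor fluorescence after 30 min.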

In assay [3] the target is Androgen receptor (Homo sapiens) (UniProt P10275). Description: qHTS assay to identify small molecule antagonists of the androgen receptor (AR) signaling pathway using the MDA cell line in the presence of 0.5 nM R1881 (AID 1259243). Further: nearly all actives have a fitted effect of over 50% in size. A digest of the protocol: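 We exposed MDA-kb2 cells to compounds under 0.5 nM R1881 stimulation for 16 hr at 37C and quantified MMTV-driven luciferase by luminescence.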

Assay [4] in a line: qHTS assay to identify small molecule HDAC inhibitors (AID 1259364). Further: potency means the concentration at half of the fitted maximal effect.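 Further: wild-type HCT-116 cells with endogenous class I/II HDAC activity; nearly all actives have a fitted effect of over 45% in size.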 A digest of the protocol:
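Relative class I and II HDAC activity is taken from the luminogenic signal in HCT-116 cells, with compound exposure 2 hr and reagent development 30 min at room temperature.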

Assay [5] is described as follows: qHTS assay to identify small molecule HDAC inhibitors - cell viability counter screen (AID 1259365). Further: series mostly up to about 92 µM; nearly all actives have a fitted effect of over 50% in size. A digest of the protocol: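 Measured quantity is CellTiter-Glo luminescence from wild-type HCT-116 cells after compound incubation of 2hr at 37C, 5% CO2; reagent developed 30min at room temperature.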
Assay [6] is described as follows: qHTS assay to identify small molecule agonists of the sonic hedgehog signaling (Shh) pathway - cell viability counter screen (AID 1259366). Further: nearly all actives have a fitted effect of over 50% in size. Further: potency means the concentration at half of the fitted maximal effect. Summed up:
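In quantitative high-throughput format, 3T3 Gli1-Luc cells were exposed to compounds for 24hr and multiplexed for viability using CellTiter-Fluor, incubated 1hr at 37C before the fluorescence read.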

Assay [7] in a line: qHTS assay to identify small molecule antagonists of the sonic hedgehog signaling (Shh) pathway - cell viability counter screen (AID 1259367). Further: nearly all actives have a fitted effect of over 55% in size. Further: potency means the concentration at half of the fitted maximal effect. A digest of the protocol: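 NIH/3T3-derived Gli1-Luc reporter cells, 2,000/well, plated 4 hr before compound addition, then stimulated with conditioned medium for 24 hr at 37C. Viability measured in the same wells by CellTiter-Fluor fluorescence, reagent added at 23 hr for 1 hr.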

The nature of assay [8]: qHTS assay to identify small molecule agonists of the sonic hedgehog signaling (Shh) pathway (AID 1259368; calls by dose curve;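 further: NIH/3T3-derived 3T3Gli1-Luc cells carrying a stable Gli1-driven firefly luciferase reporter; series mostly up to about 92 µM; nearly all actives have a fitted effect of over 15% in size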). Summed up: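 Mouse fibroblast (NIH/3T3) reporter cells with stably integrated Gli1-Luc were treated 24 hr with compound; firefly luciferase luminescence served as the read-out.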
For assay [9], the target named is Estrogen receptor (Homo sapiens) (UniProt P03372). Description: qHTS assay to identify small molecule antagonists of the estrogen receptor alpha (ER-alpha) signaling pathway using the BG1 cell line in the presence of 0.1 nM 17-beta-estradiol (AID 1259244). Further: nearly all actives have a fitted effect of over 50% in size. Summed up:
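VM7Luc4E2; 4xERE-luciferase; 0.1 nM E2 final; 22 h co-incubation, 37C; ONE-Glo luminescence after 30 min at room temperature.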

A short description of assay [10]: qHTS assay to identify small molecule phospholipidosis (PLD) inducers (AID 1259344; active means well fitted curve in the direction sought with a large enough effect; an effect the other way counts as inactive or inconclusive). A digest of the protocol: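 HepG2 cells, 900/well, treated with compound plus LipidTOX Red for 24 h at 37 C; amiodarone positive and DMSO negative controls. Fixed with paraformaldehyde/Hoechst, then high-content imaging scored LipidTOX pit count and integrated intensity per well and per cell.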

Sequence of Estrogen receptor (Homo sapiens) (P03372 whole entry, looked up): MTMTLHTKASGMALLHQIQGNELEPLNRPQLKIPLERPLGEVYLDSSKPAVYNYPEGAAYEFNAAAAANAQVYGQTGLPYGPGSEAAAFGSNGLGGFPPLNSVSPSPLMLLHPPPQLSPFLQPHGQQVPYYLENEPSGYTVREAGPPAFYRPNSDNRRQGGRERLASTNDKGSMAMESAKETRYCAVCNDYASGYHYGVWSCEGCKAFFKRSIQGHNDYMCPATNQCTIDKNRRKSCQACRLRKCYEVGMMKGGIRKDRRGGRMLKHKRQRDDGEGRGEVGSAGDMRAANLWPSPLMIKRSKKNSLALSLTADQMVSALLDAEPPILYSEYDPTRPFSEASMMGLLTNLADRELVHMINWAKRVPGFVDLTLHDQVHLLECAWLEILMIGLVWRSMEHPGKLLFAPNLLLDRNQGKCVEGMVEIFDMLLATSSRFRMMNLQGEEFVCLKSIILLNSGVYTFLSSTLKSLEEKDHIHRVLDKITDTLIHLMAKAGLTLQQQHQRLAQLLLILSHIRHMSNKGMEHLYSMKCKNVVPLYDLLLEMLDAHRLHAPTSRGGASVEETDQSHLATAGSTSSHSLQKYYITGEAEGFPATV
Sequence of Androgen receptor (Homo sapiens) (P10275 whole entry, looked up): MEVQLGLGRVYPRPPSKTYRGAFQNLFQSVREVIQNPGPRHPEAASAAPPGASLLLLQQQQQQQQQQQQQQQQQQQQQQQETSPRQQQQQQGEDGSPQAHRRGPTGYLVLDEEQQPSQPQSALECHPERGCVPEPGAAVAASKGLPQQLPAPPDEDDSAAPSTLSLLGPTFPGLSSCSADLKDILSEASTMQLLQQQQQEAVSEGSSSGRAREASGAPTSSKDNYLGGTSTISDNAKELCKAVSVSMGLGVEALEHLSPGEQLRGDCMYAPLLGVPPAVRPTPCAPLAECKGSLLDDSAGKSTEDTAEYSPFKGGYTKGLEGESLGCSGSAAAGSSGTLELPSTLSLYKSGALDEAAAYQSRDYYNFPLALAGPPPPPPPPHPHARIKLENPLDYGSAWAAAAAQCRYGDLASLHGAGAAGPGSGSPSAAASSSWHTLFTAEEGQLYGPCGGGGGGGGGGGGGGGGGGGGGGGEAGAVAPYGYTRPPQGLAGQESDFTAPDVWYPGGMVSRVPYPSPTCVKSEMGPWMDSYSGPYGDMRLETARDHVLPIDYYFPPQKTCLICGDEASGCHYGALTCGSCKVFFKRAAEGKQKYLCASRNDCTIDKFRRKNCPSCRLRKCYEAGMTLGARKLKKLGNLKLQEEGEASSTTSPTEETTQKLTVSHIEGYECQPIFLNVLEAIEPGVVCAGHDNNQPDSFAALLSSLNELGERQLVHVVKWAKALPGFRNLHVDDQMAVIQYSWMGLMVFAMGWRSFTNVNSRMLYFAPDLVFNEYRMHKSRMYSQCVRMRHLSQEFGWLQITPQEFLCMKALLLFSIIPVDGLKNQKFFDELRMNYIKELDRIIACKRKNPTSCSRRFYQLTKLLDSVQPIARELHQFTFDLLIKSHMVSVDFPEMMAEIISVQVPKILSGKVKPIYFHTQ

Consider `CCCOCC(C)O` (stereo unspecified), for which the Potency entry in assay [1], in assay [2], in assay [3], in [4], in assay [5] and in [6] was “inactive” in each case. The Potency result in [7] and in assay [8] was “inactive” in each case.
Take `CCCCC(=O)O`: the Potency entry in [1], in [2], in assay [9], in [4], in [5] and in [6] was “inactive” throughout. For the same compound, the Potency entry in assay [7] and in assay [8] was “inactive” each time. Further, the compound was called inactive in assay [10].
Regarding `CC(=O)CC(=O)N(C)C`, the Potency entry in assay [1], in assay [2], in [9], in assay [4], in [5] and in assay [6] was “inactive” throughout. For the same compound, the Potency entry in assay [7] and in [8] was “inactive” each time.
As for `O=C(Cl)c1ccc(C(=O)Cl)cc1`, the Potency result in [1], in assay [2], in assay [9], in assay [4], in [5] and in assay [6] was “inactive” each time. For the same compound, the Potency result in assay [7] and in assay [8] was “inactive” each time.
In the case of `Cc1nnc(NS(=O)(=O)c2ccc(N)cc2)s1`, the Potency entry in assay [1], in assay [2], in assay [3], in assay [9], in assay [5] and in [6] was “inactive” throughout. The Potency result in assay [7] and in assay [8] was “inactive” throughout. Besides, the compound was classed as inactive in assay [10].
As for `CC1(C)C(=O)N(Cl)C(=O)N1Cl`, the Potency result in assay [1], in [2], in assay [9], in [4], in assay [5] and in assay [6] was “inactive” in each case. Also, the Potency entry in [7] and in [8] was “inactive” each time.
`COc1ccc([C@@H]2CC(=O)c3c(O)cc(O[C@@H]4O[C@H](CO[C@@H]5O[C@@H](C)[C@H](O)[C@@H](O)[C@H]5O)[C@@H](O)[C@H](O)[C@H]4O)cc3O2)cc1OC`: the Potency entry in assay [1], in assay [2], in assay [9], in [4], in [5] and in assay [6] was “inactive” throughout. Also, the Potency entry in assay [7] and in assay [8] was “inactive” throughout.
With `C[Si](C)(C)N[Si](C)(C)C`, the Potency result in assay [1], in [2], in assay [9], in [4], in [5] and in assay [6] was “inactive” throughout. Also, the Potency entry in [7] and in assay [8] was “inactive” throughout.
In the case of `O=[N+]([O-])c1cc(C(F)(F)F)ccc1Cl`, the Potency entry in assay [1], in [2], in [3], in assay [4], in assay [5] and in assay [6] was “inactive” in each case. Moreover, the Potency entry in assay [7] and in [8] was “inactive” in each case.
Take `CC(=O)Nc1ccc(CC(=O)O)cc1`: the Potency entry in assay [1], in [2], in [9], in [4], in assay [5] and in assay [6] was “inactive” in each case. Further, the Potency result in assay [7] and in assay [8] was “inactive” in each case. For the same compound, the call in assay [10] was inactive.
For the compound `CC(O)CNCC(C)O` (stereo unspecified), the Potency result in [1], in assay [2], in assay [9], in assay [4], in [5] and in assay [6] was “inactive” each time. Moreover, the Potency result in assay [7] and in assay [8] was “inactive” throughout.
For `CCOC(=O)c1ccc(O)cc1`, the Potency result in assay [1], in assay [2], in [9], in assay [5], in assay [6] and in assay [7] was “inactive” in each case. Moreover, in assay [8], the Potency entry is “inactive”. The call in assay [10] was inactive.
For `CO[Si](CCCNCCN)(OC)OC`, the Potency result in assay [1], in assay [2], in [3], in assay [4], in [5] and in assay [8] was “inactive” in each case. The Potency in [6] is 5.53 µM (active) and inactive; in assay [7], 15.6 µM (active) and inactive.
Consider `Nc1nc(N)c2nc(-c3ccccc3)c(N)nc2n1`, for which the Potency result in assay [1], in [2], in assay [3], in assay [9], in [4] and in [5] was “inactive” throughout. Further, the Potency result in assay [7] and in assay [8] was “inactive” each time. In addition, the outcome in [10] was inactive.
Regarding `OB(O)O`, the Potency result in [1], in assay [2], in assay [9], in [4], in [5] and in [6] was “inactive” each time. For the same compound, the Potency result in assay [7] and in assay [8] was “inactive” throughout. The compound was called inactive in assay [10].
As for `N[C@@H](Cc1cc(I)c(Oc2ccc(O)c(I)c2)c(I)c1)C(=O)O`, the Potency result in assay [1], in assay [2], in [9], in assay [5], in [6] and in assay [7] was “inactive” throughout. Further, the Potency result in assay [8] was “inactive”. In addition, in [10], the result was inactive.
Turning to `O=c1c(O)c(-c2ccc(O)c(O)c2)oc2cc(O)cc(O)c12`, the Potency result in [1], in assay [2], in assay [9], in assay [5] and in [8] was “inactive” throughout. Besides, in assay [10], the call was inactive. For the same compound, the Potency was 27.3 µM (active) and 24.5 µM (active) and 11.9 µM (active) in [4]; 30.9 µM (active) in assay [6]; 48.6 µM (active) and inactive in assay [7].
Turning to `NC(=O)NC(N)=O`, the Potency entry in assay [1], in assay [2], in assay [9], in assay [4], in [5] and in assay [6] was “inactive” throughout. Also, the Potency entry in assay [7] and in assay [8] was “inactive” each time.
For `NC(N)=S`, the Potency entry in assay [1], in assay [2], in assay [9], in assay [4], in assay [5] and in [6] was “inactive” throughout. Further, the Potency entry in assay [7] and in assay [8] was “inactive” in each case.
`CN1CCCC1=O`: the Potency entry in [1], in assay [2], in assay [9], in [4], in assay [5] and in assay [6] was “inactive” each time. The Potency entry in assay [7] and in [8] was “inactive” throughout.
In the case of `Nc1cccc(C(F)(F)F)c1`, the Potency entry in assay [1], in assay [2], in assay [9], in [4], in [5] and in assay [6] was “inactive” in each case. Also, the Potency entry in assay [7] and in [8] was “inactive” in each case.
`CN=C(NC#N)NCCSCc1nc[nH]c1C`: the Potency result in [1], in assay [2], in [9], in assay [5], in assay [6] and in assay [7] was “inactive” throughout. Further, the Potency entry in assay [8] was “inactive”. Further, the compound was classed as inactive in assay [10].
On to `Cc1ccc(Cl)cc1`, for which the Potency result in [1], in assay [2], in assay [9], in [4], in assay [5] and in [6] was “inactive” throughout. For the same compound, the Potency result in [7] and in [8] was “inactive” throughout.
With `Cc1ccccc1Cl`, the Potency result in assay [1], in assay [2], in assay [3], in assay [9], in assay [5] and in [6] was “inactive” in each case. Moreover, the Potency result in [7] and in [8] was “inactive” each time.
As for `CC(=O)OC(C)(C)C1CC=C(C)CC1` (stereo unspecified), the Potency entry in assay [1], in [2], in assay [9], in [4], in [5] and in [6] was “inactive” in each case. Besides, the Potency entry in [7] and in assay [8] was “inactive” in each case.
